In the library only some 12% were active in any assay of this set; here they are far more common.
G9a block: qHTS Assay for Inhibitors of Histone Lysine Methyltransferase G9a; 8.8% of 350,000 active; Histone-lysine N-methyltransferase EHMT2 (Homo sapiens), Q96KQ7; AID 504332, 2011; Potency, µM (highest dose often 102 µM), most hits filed as inhibitors; G9a H3K9 monomethylation, AlphaScreen, 2 h; also: nearly all actives have a fitted effect of over 75% in size
Target sequence (Q96KQ7 913-1193 limits assumed): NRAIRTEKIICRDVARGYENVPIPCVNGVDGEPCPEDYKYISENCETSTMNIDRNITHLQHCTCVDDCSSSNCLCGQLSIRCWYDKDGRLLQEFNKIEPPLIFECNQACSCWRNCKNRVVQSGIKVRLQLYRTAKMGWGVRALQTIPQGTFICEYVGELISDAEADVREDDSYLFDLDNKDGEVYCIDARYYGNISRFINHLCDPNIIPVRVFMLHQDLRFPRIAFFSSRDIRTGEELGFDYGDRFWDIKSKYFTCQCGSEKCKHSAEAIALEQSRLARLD
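Using a bead-based AlphaScreen, monomethylated H3K9 product from 2 h room-temperature reactions (G9a 20 nM, peptide 500 nM, SAM 20 uM) was detected with 0.5 ug/mL rabbit anti-H3K9me1 antibody.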
JMJD2A Tudor inh: qHTS Assay for Inhibitors of JMJD2A-Tudor Domain; AlphaScreen JMJD2A-Tudor / H3K4me3 peptide binding; Potency, µM (doses to about 114 µM), most hits filed as inhibitors; 4.4% of 390,000 active; AID 504339, 2011; also: nearly all actives have a fitted effect of over 50% in size
Sfp PPTase inh: qHTS Assay for Inhibitors of Bacillus subtilis Sfp phosphopantetheinyl transferase (PPTase); 4'-phosphopantetheinyl transferase ffp (Bacillus subtilis), Q9F4F7; Biochemical Sfp PPTase activity, qHTS; Potency, µM, usual class: inhibitors; 3.5% of 310,000 active;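 also: the enzyme is Sfp with the accession as filed and its product quenches rhodamine fluorescence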
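Sfp 15 nM + cpd, 15 min RT; start w/ rhodamine-CoA 5 uM, BHQ-2-YbbR 12.5 uM (final); 50 mM Hepes pH 7.6, 10 mM MgCl2, 0.01% NP-40, 0.01% BSA; read 525/598 nm at 0 and 30 min.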
HP1b binding inh: HTS for Inhibitors of HP1-beta Chromodomain Interactions with Methylated Histone Tails. Chromobox protein homolog 1 (Homo sapiens), P83916. Potency, µM (titrated, usually from 114 µM), actives largely listed as inhibitors. 0.56% of 390,000 active. AID 540317, 2011. AlphaScreen HP1-beta / biotin-H3K9me3 peptide binding; also: nearly all actives have a fitted effect of over 70% in size
Target sequence (P83916 whole entry, looked up): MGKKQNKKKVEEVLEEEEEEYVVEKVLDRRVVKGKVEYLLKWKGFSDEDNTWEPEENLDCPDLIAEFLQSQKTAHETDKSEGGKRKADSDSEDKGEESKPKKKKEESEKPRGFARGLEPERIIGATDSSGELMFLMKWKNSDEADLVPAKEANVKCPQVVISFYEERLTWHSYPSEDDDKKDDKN
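HP1-beta protein (50 nM final) preincubated 30 min at room temperature with biotinylated H3(1-18)K9me3 peptide (50 nM) in PBS pH 7.4, 0.01% Tween-20, then compound added for 30 min. AlphaScreen streptavidin donor/nickel chelate acceptor beads (10 ug/mL final), 30 min dark, luminescence read.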
BAZ2B block: qHTS Assay for Inhibitors of BAZ2B. Bromodomain adjacent to zinc finger domain protein 2B (Homo sapiens), Q9UIF8. AlphaScreen BAZ2B-H3K14Ac peptide displacement. Potency, µM (highest dose often 114 µM), most hits filed as inhibitors. 4.4% of 360,000 active. AID 504333, 2011; also: nearly all actives have a fitted effect of over 60% in size
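Multi-concentration screen (max 110 uM) measuring displacement of acetylated histone H3 peptide from BAZ2B by AlphaScreen, using 50 nM protein, 50 nM peptide and 10 ug/mL streptavidin donor plus Ni-chelate acceptor beads.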
L3MBTL1 block: qHTS Assay for the Inhibitors of L3MBTL1. Lethal(3)malignant brain tumor-like protein 1 (Homo sapiens), Q9Y468. AlphaScreen L3MBTL1–H3K9me1 peptide binding. AID 485360, 2010. Potency, µM (highest dose often 57.1 µM), most hits filed as inhibitors. 0.66% of 230,000 active; also: nearly all actives have a fitted effect of over 60% in size
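L3MBTL1 50 nM + b-AHA-H3(1-15)K9me1 75 nM, 30 min RT; compound added, 30 min RT; streptavidin donor/Ni-chelate acceptor beads 10 ug/mL each final, 30 min RT dark; AlphaScreen read.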
A number is an active result; [ ] = remark or other dose. Calls follow the shape of the dose curve; as a rule, active = well fitted curve in the direction sought with a large enough effect; inconclusive = small, poorly fitted or top-dose-only effect, or another doubt; inactive = no such curve, though single readings can be large; an effect the other way counts as inactive or inconclusive.

Screening CN1CCN(Cc2c(O)ccc3cc(Br)ccc23)CC1 returned G9a block 5.01µM, JMJD2A Tudor inh inconclusive, Sfp PPTase inh inactive, HP1b binding inh inactive and L3MBTL1 block inactive.
Screening Cc1c(C(=O)NC2CCN(Cc3ccccc3)C2)oc2ccc(Br)cc12 (centres undefined) returned G9a block 35.5µM, JMJD2A Tudor inh inconclusive, Sfp PPTase inh inactive, HP1b binding inh inactive and BAZ2B block inconclusive.
Cc1ccc(N(Cc2cccs2)C(=O)C(C)Oc2ccc(Cl)c(C)c2)cc1 (centres undefined) was read as G9a block inactive, JMJD2A Tudor inh inactive, HP1b binding inh inactive and BAZ2B block inactive.
`CCC(Sc1nc2ccccc2c(=O)n1CCc1ccc(OC)c(OC)c1)C(=O)N(CC)CC` (centres undefined) gave G9a block inactive, JMJD2A Tudor inh inactive, HP1b binding inh inactive and BAZ2B block inactive.
COc1ccccc1-c1cc(=O)c2cc(O)ccc2o1 was read as Sfp PPTase inh inactive.
Screening O=c1[nH]c(=S)[nH]c2sccc12 returned G9a block 10µM, JMJD2A Tudor inh 3.5µM, Sfp PPTase inh 22µM, HP1b binding inh inconclusive, BAZ2B block inactive and L3MBTL1 block inactive.
CCc1ccc(C(=O)c2cn(CC(=O)Nc3cc(OC)ccc3OC)c3ccc(C)cc3c2=O)cc1 was read as G9a block inactive, JMJD2A Tudor inh inactive, HP1b binding inh inactive and BAZ2B block inactive.
O=C(CCCN1C(=O)/C(=C\c2ccco2)SC1=S)Nc1ccc(O)cc1C(=O)O was read as G9a block 10µM, JMJD2A Tudor inh 22µM, Sfp PPTase inh 50µM, HP1b binding inh 25µM and BAZ2B block 14µM.
COc1ccc(N2C(=O)CC(N3CCN(c4ccc(S(C)(=O)=O)cc4)CC3)C2=O)cc1 (centres undefined) was read as G9a block 32µM, JMJD2A Tudor inh inactive, Sfp PPTase inh inactive, HP1b binding inh inactive and BAZ2B block inactive.
For Cc1ccc2scc(N3CCN(c4ccccc4)CC3)c(=O)c2c1 the results were G9a block inconclusive, JMJD2A Tudor inh 44.7µM, HP1b binding inh inactive and BAZ2B block inconclusive.
For Cc1ccc(CNC(=O)c2ccc(-n3cccc3)cc2)cc1 the results were G9a block inconclusive, JMJD2A Tudor inh 40µM, Sfp PPTase inh inactive, HP1b binding inh 22µM and BAZ2B block 25µM.
For Clc1ccc(Cl)c(OCCCCN2CCCCC2)c1 the results were G9a block 8.9µM, JMJD2A Tudor inh 32µM, Sfp PPTase inh inactive, HP1b binding inh inconclusive, BAZ2B block inconclusive and L3MBTL1 block inactive.
CCOc1ccc(NC(=O)/C=C\C(=O)N(c2ccc(C(C)C)cc2)C(C(=O)NCc2ccco2)c2ccc(F)cc2)cc1 (centres undefined) was read as G9a block inconclusive, JMJD2A Tudor inh inactive, HP1b binding inh inactive and BAZ2B block inactive.
For CC(=O)OCC1=C(C(=O)O)N2C(=O)C(NC(=O)c3ccc(F)cc3)C2SC1 (centres undefined) the results were G9a block inactive, JMJD2A Tudor inh inactive, Sfp PPTase inh inactive, HP1b binding inh inactive, BAZ2B block inconclusive and L3MBTL1 block inactive.
COc1ccc(CNc2oc(/C=C/c3cc(OC)c(OC)c(OC)c3)nc2C#N)cc1 was read as G9a block inconclusive, JMJD2A Tudor inh inactive, HP1b binding inh inactive and BAZ2B block inactive.
For CC(=O)Nc1ccc(NC(=O)COc2ccc(Br)cc2C)cc1 the results were G9a block inactive, JMJD2A Tudor inh inactive, Sfp PPTase inh inactive, HP1b binding inh inactive, BAZ2B block inactive and L3MBTL1 block inactive.
Screening Cc1cc([N+](=O)[O-])nn1CC(=O)Nc1nc2ccccc2s1 returned G9a block inconclusive, JMJD2A Tudor inh inactive, Sfp PPTase inh inactive, HP1b binding inh inactive, BAZ2B block inactive and L3MBTL1 block inactive.
For O=C(CNS(=O)(=O)c1ccc2ccccc2c1)OCc1nnc(-c2ccccc2)o1 the results were G9a block 22.4µM, JMJD2A Tudor inh inactive, Sfp PPTase inh inactive, HP1b binding inh inactive and BAZ2B block inactive.
`COc1ccc(C2C=C(c3ccccc3)Nc3nc(NS(=O)(=O)c4ccccc4)nn32)cc1` (centres undefined) gave G9a block inactive, JMJD2A Tudor inh inactive, HP1b binding inh inactive and BAZ2B block inactive.
Screening COc1ccc(NC(=O)N2CC[C@@]3(CCCN(C(=O)c4ccco4)C3)C2)cc1 returned G9a block inactive[12.7 µM] and Sfp PPTase inh inactive.
`COc1ccc(-c2noc(-c3ccc(NCCc4ccccc4)c([N+](=O)[O-])c3)n2)cc1` gave G9a block inconclusive, JMJD2A Tudor inh inactive, HP1b binding inh inactive and BAZ2B block inactive.
CC(C(=O)Nc1ccc(C(=O)O)c(O)c1)N1C(=O)/C(=C\c2ccco2)SC1=S (centres undefined) was read as G9a block 14µM, JMJD2A Tudor inh inactive, Sfp PPTase inh 50µM, HP1b binding inh inactive and BAZ2B block 28µM.
CCN(CC)C(=O)C1CCCN(C/C=C/c2ccccc2)C1 (centres undefined) was read as G9a block 10µM, JMJD2A Tudor inh 4.5µM, Sfp PPTase inh inactive, HP1b binding inh inconclusive, BAZ2B block 56µM and L3MBTL1 block inactive.
COc1ccc(C(=O)CSc2nnc(-c3ccccn3)n2Cc2ccco2)cc1 was read as G9a block inconclusive, JMJD2A Tudor inh inconclusive, Sfp PPTase inh inconclusive, HP1b binding inh inactive, BAZ2B block inconclusive and L3MBTL1 block inactive.
Screening COc1ccc(NC(=S)NC(=O)c2ccc(Br)o2)cc1 returned G9a block inactive, JMJD2A Tudor inh inactive, Sfp PPTase inh inconclusive, HP1b binding inh inactive, BAZ2B block inactive and L3MBTL1 block inactive[2.29 µM].
Cc1ccc(C2CC(=O)N3CN(Cc4ccco4)CSC3=C2C#N)cc1 (centres undefined) was read as G9a block inconclusive, JMJD2A Tudor inh 56µM, Sfp PPTase inh 2.2µM, HP1b binding inh inconclusive, BAZ2B block inactive and L3MBTL1 block inactive.
Screening Cc1c(C(=O)c2ccc(N(C)C)cc2)c2ccccn2c1CCC#N returned G9a block 45µM, JMJD2A Tudor inh inconclusive, Sfp PPTase inh inactive, HP1b binding inh inconclusive and BAZ2B block inconclusive.
For COCCn1c(=S)[nH]c2cc(C(=O)NC(C)C)ccc2c1=O the results were G9a block 11µM, JMJD2A Tudor inh inconclusive, Sfp PPTase inh inactive, HP1b binding inh inactive, BAZ2B block inconclusive and L3MBTL1 block inactive.

Source: PubChem BioAssay
